PubChem BioAssay AID1159580 (chemical genetic matrix, 2015)
Screen size: about 5,500 compounds; about 2,000 (36%) were called active. Another 18% or so got no clear call; they are omitted. No stated cut-off is given here; in the data, active means normalized growth mostly below about 0.91 (no sharp cut-off); inconclusive means no clear call, values can overlap the other calls; inactive means mostly above about 0.92. The list shows a part of the results.

Assay: chemical genetic growth profiling, strain panel (AID 1159580);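 further: tested at 20 µM; growth read once vehicle control cultures reached saturation at 30 °C; 1 = growth at the plate median or of vehicle wells; lower values mean less growth of the strain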
Conditions: S. cerevisiae deletion strains, growth OD

Measured: normalized growth

NC(N)=NC(N)=NCCc1ccccc1
inactive: locus YHR030C, strain SLT2, hits give low values 0.956 | locus YHR079C, strain IRE1, hits give low values 0.96 | locus YJL095W, strain BCK1, hits give low values 0.961 | locus YJR066W, strain TOR1, hits give low values 0.953 | locus YLR113W, strain HOG1, hits give low values 0.965 | locus YNL183C, strain NPR1, hits give low values 0.916 | locus YOR231W, strain MKK1, hits give low values 0.975 | locus YPL256C, strain CLN2, hits give low values 0.934
